The list is not random: actives were taken first. Their share in the collection is about 0.87%.
RGS4 inh: blocks human RGS4-accelerated GTP hydrolysis; 390,000 tested, 0.039% active; Potency, µM (highest dose often 114 µM), actives largely listed as inhibitors; Transcreener GDP fluorescence polarization, RGS4-accelerated GTP hydrolysis; AID 504845; further: nearly all actives have a fitted effect of over 75% in size
Target sequence (P49798 whole entry, looked up): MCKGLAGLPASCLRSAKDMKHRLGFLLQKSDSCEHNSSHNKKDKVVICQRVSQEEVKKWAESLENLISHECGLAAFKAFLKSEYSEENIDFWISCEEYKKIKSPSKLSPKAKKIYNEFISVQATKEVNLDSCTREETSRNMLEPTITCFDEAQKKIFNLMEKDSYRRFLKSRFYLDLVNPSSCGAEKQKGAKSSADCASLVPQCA
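MLSMR compounds (23 nl, pin-transferred) preincubated 10 min at room temperature with a 500nM (2x) first reagent, then RGS4 at 900nM (2x) plus Transcreener GDP mix added; fluorescence polarization (620/688 nm) read before and after 90 min at 30 °C.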
TDP1 block: TDP1 (human) enzyme inhibition | 350,000 tested, 0.28% active | AID 485290 | recombinant TDP1, AlphaScreen DNA substrate cleavage | Q9NUW8 | Potency, µM (top dose mostly 130 µM), most hits filed as inhibitors; further: nearly all actives have a fitted effect of over 40% in size
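Compounds were preincubated with Tdp1 (1 nM final) for 15 min at room temperature before substrate (15 nM final) started a 5 min reaction; beads (10 ug/ml final) were then added for 10 min before AlphaScreen detection.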
RECQ1 helicase: blocks DNA unwinding by human RECQ1 | P46063 | RECQ1 DNA unwinding, red fluorescence kinetic read | Potency, µM (doses to about 57.3 µM), most hits filed as inhibitors | 240,000 tested, 0.54% active; further: nearly all actives have a fitted effect of over 30% in size
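RECQ1T1 50 nM; forked duplex (20 bp + 30-nt ss tails) 200 nM, ATP 2 mM final; pH 8.0, 2 mM MgCl2, 2.5 ug/ml poly(dI-dC); 15 min compound preincubation; discontinuous kinetic read over 2 h at RT.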
APE1 inh-1: APE1 (human) endonuclease inhibition. recombinant APE1, TAMRA/BHQ-2 abasic DNA cleavage fluorescence. AID 2517. Potency, µM (doses to about 65.8 µM), most hits filed as inhibitors. P27695. 350,000 tested, 0.35% active; further: nearly all actives have a fitted effect of over 55% in size
Target sequence (P27695 whole entry, looked up): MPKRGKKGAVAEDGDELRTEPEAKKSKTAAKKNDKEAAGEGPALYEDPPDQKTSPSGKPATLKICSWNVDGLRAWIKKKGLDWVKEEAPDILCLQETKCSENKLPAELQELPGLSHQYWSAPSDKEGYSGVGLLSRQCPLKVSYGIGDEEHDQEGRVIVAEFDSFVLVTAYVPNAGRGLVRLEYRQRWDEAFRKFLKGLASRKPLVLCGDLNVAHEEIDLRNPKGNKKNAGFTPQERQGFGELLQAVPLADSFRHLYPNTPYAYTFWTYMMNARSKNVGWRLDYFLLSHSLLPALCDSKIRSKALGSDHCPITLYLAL
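Measures dequenching upon AP-site incision of a 5'-TAMRA/3'-BHQ-2 THF-containing duplex, 50 nM; human APE1 0.75 nM after 15 min room-temperature exposure to compound; kinetic three-point read at one-minute spacing.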
BLM helicase inh: Bloom syndrome helicase (human) inhibition | 350,000 tested, 0.2% active | recombinant BLM DNA unwinding, fluorescence dequenching | Potency, µM (highest dose often 56.1 µM), usual class: inhibitors; further: nearly all actives have a fitted effect of over 35% in size
KAT2A inh: GCN5L2 (KAT2A) acetyltransferase inhibition. Q92830. GCN5L2 HAT assay, ThioGlo1 CoA-SH fluorescence. Potency, µM (titrated, usually from 58.9 µM), actives largely listed as inhibitors. 390,000 tested, 0.21% active
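Free CoA generated was detected with ThioGlo1 (50uM) fluorescence at Ex340nm/Em540nm, read immediately and after 20 min at room temperature. Enzyme, 20 nM in HEPES pH 7.5 buffer, saw compounds 15 min before adding 75uM H3(1-25) peptide and 70uM acetyl-CoA.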
DNA dye displace: counter-screen for APE1 inhibitors: DNA dye displacement; DNA fluorescent dye displacement counterscreen, fluorescence; shares compounds with APE1 inh-1; Potency, µM (doses to about 28.5 µM), usual class: inhibitors; 480 tested, 7% active;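 further: loss of thiazole orange fluorescence as the dye is displaced from duplex DNA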
Endo IV inh: counter-screen for APE1 inhibitors: inhibitors of E. coli endonuclease IV; shares compounds with APE1 inh-1; E. coli Endo IV, fluorogenic AP-site DNA cleavage; Potency, µM (highest dose often 27.1 µM), usual class: inhibitors; 560 tested, 4% active; AID 2565
APE1 inh-2: APE1 (human) endonuclease inhibition, confirmation; purified APE1, fluorogenic abasic-site DNA cleavage; Potency, µM (titrated, usually from 57.1 µM), most hits filed as inhibitors; shares compounds with APE1 inh-1; 750 tested, 44% active; further: nearly all actives have a fitted effect of over 30% in size
APE1 FP inh: compounds that displace a DNA probe from human APE1; APE1 binding to TAMRA-labelled double-stranded DNA, fluorescence polarization displacement; Potency, µM (doses to about 28.5 µM), usual class: inhibitors; 480 tested, 7% active; AID 2573; shares compounds with APE1 inh-1
Large screens that a line does not name were inactive (follow-up assays come after a bar, where shown); ! = not active in a repeat. The call rests on the fitted dose curve; in most records, active means well fitted curve in the direction sought with a large enough effect; inconclusive means small, poorly fitted or top-dose-only effect, or another doubt; inactive means no such curve, though single readings can be large; an effect the other way counts as inactive or inconclusive.

CCOc1ccccc1NC(=O)CN(C)S(=O)(=O)c1cccc2nsnc12	none | DNA dye displace inactive | Endo IV inh inactive | APE1 inh-2 inactive | APE1 FP inh inconclusive
COc1ccc(C2=Nn3c(nnc3-c3ccc(OC)c(OC)c3)SC2)cc1OC	APE1 inh-1 inconclusive (no result: RGS4 inh, KAT2A inh)
CCC(C)(C)NC(=O)c1cc(S(=O)(=O)N2CCc3ccccc32)cn1C	none (no result: TDP1 block, RECQ1 helicase)
O=C(O)c1cc(O)c2c(c1)C(=O)c1cc(O)cc(O)c1C2=O	RECQ1 helicase inconclusive, APE1 inh-1 25µM (no result: TDP1 block) | DNA dye displace 13µM | Endo IV inh inconclusive | APE1 inh-2 14µM | APE1 FP inh 5µM
COc1ccc(C(=O)CSc2nnc(-c3ccco3)c(-c3ccco3)n2)cc1	APE1 inh-1 17.8µM, BLM helicase inh inconclusive | DNA dye displace inconclusive | Endo IV inh inactive | APE1 inh-2 inconclusive | APE1 FP inh inconclusive
CO/N=C(\C(=O)N[C@@H]1C(=O)N2C(C(=O)O)=C(COC(C)=O)CS[C@H]12)c1csc(N)n1	RGS4 inh inconclusive
CC(C)CN(CC(C)C)S(=O)(=O)c1ccc(C(=O)Nc2sc3c(c2C(N)=O)CCN(C(C)C)C3)cc1	none (no result: RECQ1 helicase, APE1 inh-1)
O=C(Nc1nnc2n1CCS2)c1ccc(F)cc1F	none (no result: RECQ1 helicase, APE1 inh-1)
CC(=O)OCC1=C(C(=O)O)N2C(=O)[C@@H](NC(=O)CSc3ccncc3)[C@H]2SC1	TDP1 block 7.9µM, APE1 inh-1 25µM! (no result: BLM helicase inh) | Endo IV inh 16µM | APE1 inh-2 7.9µM
COc1ccc(C2CC(=O)c3ccccc3O2)cc1 (stereo not drawn)	none
O=c1c2ccccc2c(-c2n[nH]c(=S)o2)nn1Cc1ccccc1	none
CN(C)[C@H]1C(=O)C(C(=O)NCN2CCCC2)=C(O)[C@]2(O)C(=O)C3=C(O)c4c(O)cccc4[C@@](C)(O)[C@H]3C[C@@H]12	TDP1 block inconclusive, KAT2A inh inconclusive (no result: RGS4 inh, APE1 inh-1) | DNA dye displace inactive | Endo IV inh inactive | APE1 inh-2 inactive | APE1 FP inh inconclusive
C[C@@H](NC(=O)c1nc[nH]c1C(=O)N[C@@H](Cc1ccccc1)C(=O)OCc1ccccc1)c1ccccc1	none
COc1ccc(CCn2c(N)c(C(=O)NCc3ccco3)c3nc4ccccc4nc32)cc1	RGS4 inh inconclusive
CC(C)Cn1nnnc1S(=O)(=O)CC#N	none (no result: RGS4 inh, KAT2A inh)
CCCCCC(=O)N1CC2(CC(c3cccc(NC(=O)[C@@H]4CCC(=O)N4)c3)=NO2)C[C@@H]1C(N)=O (stereo partly drawn)	RECQ1 helicase inconclusive
O=c1c(OC2OC(CO)C(O)C(O)C2OC2OC(CO)C(O)C(O)C2O)c(-c2ccc(O)cc2)oc2cc(O)cc(O)c12 (stereo not drawn)	RECQ1 helicase 10µM, APE1 inh-1 8.9µM, KAT2A inh inconclusive (no result: TDP1 block) | DNA dye displace inactive | Endo IV inh inactive | APE1 inh-2 inconclusive | APE1 FP inh inactive
Cn1c(=O)c2c(ncn2CC(=O)N/N=C/c2c[nH]c3ccccc23)n(C)c1=O	TDP1 block 79.4µM (no result: RGS4 inh) | APE1 inh-2 inconclusive
CO/N=C(\C(=O)N[C@@H]1C(=O)N2C(C(=O)O)=C(COC(C)=O)CS[C@@H]12)c1csc(N)n1	TDP1 block inconclusive (no result: RGS4 inh, APE1 inh-1) | DNA dye displace inactive | Endo IV inh inactive | APE1 inh-2 28µM | APE1 FP inh inactive
Oc1ccc(/C=N/N2CCOCC2)c(O)c1O	RGS4 inh inconclusive, TDP1 block inconclusive, APE1 inh-1 7.08µM | DNA dye displace inactive | Endo IV inh inactive | APE1 inh-2 inconclusive | APE1 FP inh inactive
O=C(O)c1cccc(-c2ccc(/C=c3/sc4nc5ccccc5n4c3=O)o2)c1	RECQ1 helicase inconclusive, APE1 inh-1 10µM (no result: TDP1 block) | DNA dye displace 6.31µM | Endo IV inh inactive | APE1 inh-2 5.01µM | APE1 FP inh 7.94µM
CN=c1scc(C)n1/N=C/c1ccc(O)c(O)c1O	RECQ1 helicase 10µM, APE1 inh-1 7.08µM, BLM helicase inh inconclusive, KAT2A inh inconclusive | DNA dye displace inconclusive | Endo IV inh inactive | APE1 inh-2 14.1µM | APE1 FP inh inactive
CCO	none (no result: RGS4 inh, BLM helicase inh, KAT2A inh)
O=C(OC1Cc2c(O)cc(O)cc2OC1c1cc(O)c(O)c(O)c1-c1c(C2Oc3cc(O)cc(O)c3CC2O)cc(O)c(O)c1O)c1cc(O)c(O)c(O)c1 (stereo not drawn)	RECQ1 helicase 2.5µM, APE1 inh-1 0.1µM, BLM helicase inh 6.3µM, KAT2A inh 16µM (no result: RGS4 inh, TDP1 block) | Endo IV inh inactive | APE1 inh-2 0.18µM
C=C(C)C(=O)Nc1cccc(C2=NOC3(C2)C[C@@H](C(N)=O)N(C(=O)CCCCC)C3)c1 (stereo partly drawn)	TDP1 block 39.8µM, RECQ1 helicase 25.1µM, APE1 inh-1 inconclusive | APE1 inh-2 39.8µM
Cc1ccccc1NC(=O)CSc1nnc(-c2ccco2)c(-c2ccco2)n1	RGS4 inh inconclusive, APE1 inh-1 4.47µM, KAT2A inh inconclusive | DNA dye displace inactive | Endo IV inh inactive | APE1 inh-2 15.8µM | APE1 FP inh inactive
Cc1ccc(C(=O)O)cc1-n1c(C)cc(C=O)c1C	TDP1 block 17.8µM, APE1 inh-1 inconclusive | APE1 inh-2 inconclusive
Cc1ccc2occ(/C=N/NC(=O)c3ccccc3Br)c(=O)c2c1	none (no result: RECQ1 helicase)
Cc1ccccc1NC(=O)CN1C(=O)S/C(=C\c2cccn2-c2cccc(C(=O)O)c2)C1=O	TDP1 block 50.1µM, RECQ1 helicase inconclusive, APE1 inh-1 inconclusive | APE1 inh-2 inconclusive
CCOc1ccccc1OCCOCCOc1ccccc1[N+](=O)[O-]	none
CCN(CC)c1ccc(NC(=O)CCc2c(C)nc3ncnn3c2C)c(C)c1	none (no result: RECQ1 helicase, APE1 inh-1)
Cn1nnnc1SCC1=C(C(=O)O)N2C(=O)[C@@H](NC(=O)[C@H](O)c3ccccc3)[C@H]2SC1	TDP1 block 16µM, APE1 inh-1 inconclusive | APE1 inh-2 40µM
O=C(c1cc(-c2ccccc2)on1)N1CCCc2ccccc21	none
Cc1ccc(NC(=O)CN2C(=O)S/C(=C\c3cccn3-c3cccc(C(=O)O)c3)C2=O)c(C)c1	TDP1 block 50.1µM, APE1 inh-1 8.91µM, BLM helicase inh inconclusive | DNA dye displace inactive | Endo IV inh inconclusive | APE1 inh-2 12.6µM | APE1 FP inh 15.8µM
CCc1nn2c(-c3ccco3)ccnc2c1-c1ccc(F)cc1	none (no result: RECQ1 helicase, APE1 inh-1)
